The results in this text go back to PubChem BioAssay AID504333 (National Center for Advancing Translational Sciences (NCATS), 2011).

Screen size: about 360,000 compounds; about 16,000 (4.4%) were called active. Roughly 9% stayed inconclusive and do not appear here. Calls follow the shape of the dose curve; as a rule, active = well fitted inhibition curve with a large enough effect; inconclusive = small, poorly fitted or top-dose-only effect; inactive = no such curve, though single readings can be large or run the other way. The list comes from a sample in which actives are over-represented; it also holds similar structures and randomly drawn compounds.
% is scaled to controls: 0 for no effect and ±100 for the full control effect; potency is read from the fitted curve at half-maximal effect.

Sequence of Bromodomain adjacent to zinc finger domain protein 2B (Homo sapiens) (Q9UIF8 whole entry, looked up, the tested form may be a part): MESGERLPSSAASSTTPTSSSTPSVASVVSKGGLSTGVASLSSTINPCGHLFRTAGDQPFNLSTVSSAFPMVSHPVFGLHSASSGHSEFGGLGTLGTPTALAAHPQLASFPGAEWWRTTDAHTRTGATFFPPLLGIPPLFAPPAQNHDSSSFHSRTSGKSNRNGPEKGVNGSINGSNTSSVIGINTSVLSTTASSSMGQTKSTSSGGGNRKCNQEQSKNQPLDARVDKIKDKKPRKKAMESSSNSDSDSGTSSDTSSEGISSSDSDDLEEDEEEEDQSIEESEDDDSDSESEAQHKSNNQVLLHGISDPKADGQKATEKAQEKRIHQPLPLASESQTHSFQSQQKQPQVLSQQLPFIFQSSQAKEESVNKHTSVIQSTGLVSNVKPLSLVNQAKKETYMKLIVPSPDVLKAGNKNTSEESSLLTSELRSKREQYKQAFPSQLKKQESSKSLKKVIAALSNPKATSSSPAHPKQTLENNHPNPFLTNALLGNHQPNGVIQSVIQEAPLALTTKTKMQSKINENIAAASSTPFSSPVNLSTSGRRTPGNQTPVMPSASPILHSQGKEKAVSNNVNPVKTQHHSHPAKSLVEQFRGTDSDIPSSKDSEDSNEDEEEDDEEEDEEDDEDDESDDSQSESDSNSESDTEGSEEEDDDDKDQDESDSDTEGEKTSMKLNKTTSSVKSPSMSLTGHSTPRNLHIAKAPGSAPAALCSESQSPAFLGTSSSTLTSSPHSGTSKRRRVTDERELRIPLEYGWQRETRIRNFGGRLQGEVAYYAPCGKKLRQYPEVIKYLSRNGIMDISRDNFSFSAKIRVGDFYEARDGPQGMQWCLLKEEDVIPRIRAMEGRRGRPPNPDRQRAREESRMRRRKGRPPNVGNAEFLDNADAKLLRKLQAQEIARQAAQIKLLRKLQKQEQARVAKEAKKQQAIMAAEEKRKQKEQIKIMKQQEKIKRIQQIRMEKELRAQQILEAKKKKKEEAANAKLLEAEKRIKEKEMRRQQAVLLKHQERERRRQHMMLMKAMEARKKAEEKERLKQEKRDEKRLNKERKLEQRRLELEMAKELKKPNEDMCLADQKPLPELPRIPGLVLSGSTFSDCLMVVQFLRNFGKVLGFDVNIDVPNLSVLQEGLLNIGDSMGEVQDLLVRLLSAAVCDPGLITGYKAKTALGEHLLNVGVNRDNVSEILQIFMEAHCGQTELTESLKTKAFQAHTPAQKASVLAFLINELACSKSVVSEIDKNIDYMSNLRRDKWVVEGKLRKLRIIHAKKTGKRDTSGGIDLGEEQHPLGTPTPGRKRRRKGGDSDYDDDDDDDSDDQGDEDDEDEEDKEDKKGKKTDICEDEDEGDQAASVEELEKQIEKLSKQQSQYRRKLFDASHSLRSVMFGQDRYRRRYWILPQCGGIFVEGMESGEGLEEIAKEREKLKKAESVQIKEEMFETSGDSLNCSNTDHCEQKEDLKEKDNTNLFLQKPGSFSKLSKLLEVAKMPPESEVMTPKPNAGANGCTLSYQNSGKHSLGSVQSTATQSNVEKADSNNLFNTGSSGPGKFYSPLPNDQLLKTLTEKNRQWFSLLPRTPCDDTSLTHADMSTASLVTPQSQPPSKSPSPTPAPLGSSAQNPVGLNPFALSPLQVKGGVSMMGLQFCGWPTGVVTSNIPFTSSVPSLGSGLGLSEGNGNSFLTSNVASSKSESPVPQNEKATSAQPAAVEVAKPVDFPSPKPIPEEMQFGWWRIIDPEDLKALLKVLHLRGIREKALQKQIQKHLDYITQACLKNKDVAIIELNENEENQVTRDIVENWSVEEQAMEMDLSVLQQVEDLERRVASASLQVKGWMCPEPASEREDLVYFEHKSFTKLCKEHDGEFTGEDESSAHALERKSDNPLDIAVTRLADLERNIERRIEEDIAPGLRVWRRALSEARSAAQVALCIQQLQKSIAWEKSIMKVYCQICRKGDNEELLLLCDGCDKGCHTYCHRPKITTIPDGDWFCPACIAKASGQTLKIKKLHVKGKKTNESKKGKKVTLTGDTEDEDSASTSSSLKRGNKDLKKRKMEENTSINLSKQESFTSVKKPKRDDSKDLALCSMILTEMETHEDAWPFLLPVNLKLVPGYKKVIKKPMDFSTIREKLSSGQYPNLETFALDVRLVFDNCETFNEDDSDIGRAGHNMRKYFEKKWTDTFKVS

In this experiment the target is Bromodomain adjacent to zinc finger domain protein 2B (Homo sapiens) (UniProt Q9UIF8). The experiment can be described thus: qHTS Assay for Inhibitors of BAZ2B. Also: nearly all actives have a fitted effect of over 60% in size. The following applies: AlphaScreen BAZ2B-H3K14Ac peptide displacement; series mostly up to 114 µM; activity change, negative = inhibition: at the top concentration. The source says:
BAZ2B (bromodomain adjacent to zinc finger domain, 2B) belongs to a family of ubiquitously expressed bromodomain containing proteins, which biological function has not yet been elucidated. […] The interaction of BAZ2B with ISWI mediated by the BAZ1 motif has recently been described. […] The protocol is based on the AlphaScreen (PerkinElmer) displacement assay developed by NCGC [5], but uses the peptide ligand Biot-H3K14Ac, a high affinity binding partner for BAZ2B, in an AlphaScreen format. Although AlphaScreen has significant advantages with its utility in a variety of epigenetic target assays, the primary screening data provided in this deposition should be used with caution due to the prevalence of screening artifacts. The top compound concentration tested was 110uM in this assay, which increases number of actives and potential artifacts. An AlphaScreen counterscreen is highly recommended to be run against any putative actives to eliminate non-specific artifacts. Alternatively, one can use other AlphaScreen assays in PubChem to filter out promiscuous hits. Eberharter, A. et al. ACF1 improves the effectiveness of nucleosome mobilization by ISWI through PHD-histone contacts. The EMBO journal 23, 4029-4039. 2004. PMID: 15457208 [2] Jones, M.H. et al. A novel family of bromodomain genes. Genomics 63, 40-45. 2000. PMID: 10662543 [3] Yasgar, et al. Compound Management for Quantitative High-Throughput Screening. JALA. 2008 Apr;13(2):79-89. PMID: 18496600 [4] Inglese, et al. Quantitative high-throughput screening: a titration-based approach that efficiently identifies biological activities in large chemical libraries. Proc Natl Acad Sci. 1;103(31):11473-8. 2006. PMID: 16864780 [5] Quinn et al. A chemiluminescence-based method for identification of histone lysine methyltransferase inhibitors. Mol Biosyst 6(5): 782-8. 2010. PMID: 20567762 [6] Baell,Holloway. New substructure filters for removal of pan assay interference compounds (PAINS) from screening libraries and for their exclusion in bioassays. J Med Chem. 53(7):2719-40. 2010. PMID: 20131845 NIH Molecular Libraries Probe Production Network [MLPCN] NIH Chemical Genomics Center [NCGC] Structural Genomics Consortium (SGC) NIH Grant: 5U54 MH084681-02
To each well of a 1,536w plate, 2ul of BAZ2B protein (final 50nM) and 1ul biotinylated histone peptide acetylated at Lys14 [b-H3(5-23)K14Ac] (final 50nM) were added in 1x PBS buffer, pH 7.4, containing 0.01% Tween-20, using a nanoliter dispenser. Formation of a protein-peptide complex proceeded at room temperature for 30 min. A Kalypsys pin-tool was employed to transfer 23 nL of library compound solution in DMSO to each well. Following a 30 min incubation of the protein-peptide complex with compounds at room temperature, a mixture of 40 ug/mL each streptavidin-coated donor and nickel chelate acceptor AlphaScreen beads (final 10 ug/mL) were added in a 1ul dispense for a final volume of 4ul. A brief centrifugation followed (1000rpm, 1 min) and were then incubated protected from the light for 20 min at room temperature. Plates were read on an EnVision multilabel plate reader using the 1,536 plate HTS AlphaScreen aperture (excitation time 80 ms, measurement time 240 ms).
`COc1ccc(CC(=O)Nc2nc3n(n2)C(c2ccccc2)CC(=O)N3)cc1OC` (stereo unspecified): the “activity change, negative = inhibition” value was -28.7% (inactive).

As to `CSc1nc(-c2ccco2)nn1C(=O)CCc1ccccc1`, the “activity change, negative = inhibition” value was -5.3% (inactive). As for `CCCSc1nc2sc3c(c2c(=O)n1-c1cccc(Br)c1)CC(C)(C)OC3`, the “activity change, negative = inhibition” value was 3.93% (inactive). As for `COc1ccc(C(=O)/C=C/c2ccc(-c3ccccc3)cc2)cc1CSCC(=O)O`, the “activity change, negative = inhibition” value is -9.18% (inactive). For the molecule `O=C1C(Cc2ccc(O)cc2)NC(=S)N1Cc1ccccc1` (stereo unspecified), the “activity change, negative = inhibition” value was -1.83% (inactive).

Turning to `Cc1ccc(C)n1C(Cc1ccccc1)C(=O)O` (stereo unspecified), the Potency was 39.8 µM (active). As for `CC1CC(C)CN(CCOc2cccc3ccccc23)C1` (stereo unspecified), the “activity change, negative = inhibition” value was -2.56% (inactive).

For `COc1ccccc1N1CCN(C(=O)c2c(-c3c(Cl)cccc3Cl)noc2C)CC1`, the “activity change, negative = inhibition” value was 2.05% (inactive). Turning to `CCn1cc(NC(=O)Nc2ccc(OC)c(OC)c2)c(C(N)=O)n1`, the “activity change, negative = inhibition” value was 13.7% (inactive). Still for that read-out and setting: under `O=C(NCCCO)C(=O)Nc1c2c(nn1-c1ccc(F)cc1)CSC2` stands -16.6% (inactive).

`O=C(CSc1ncc(S(=O)(=O)c2ccc(Br)cc2)c(=O)[nH]1)Nc1ccc2c(c1)OCCO2`: the “activity change, negative = inhibition” value is -25.2% (inactive). `Cc1cc(C)cc(NC(=O)CSc2nc3nccnc3c(=O)n2CCc2c[nH]c3ccccc23)c1`: the “activity change, negative = inhibition” value was -12.2% (inactive). Turning to `Cc1c(-c2nsc(NC(=O)c3cccc(Cl)c3)n2)nnn1-c1ccccc1C(F)(F)F`, the “activity change, negative = inhibition” value was -1.61% (inactive). For the molecule `CCOc1c(CNCc2ccc(C(=O)O)cc2)cccc1OC`, the “activity change, negative = inhibition” value was -3.23% (inactive). Regarding `COc1ccccc1-c1noc(-c2ccc(NCc3ccccc3)c([N+](=O)[O-])c2)n1`, the “activity change, negative = inhibition” value is -4.93% (inactive). As to `O=C(Nc1cc2c3c(c1)C1CCCC1CN3CC1CCCC21)c1ccc([N+](=O)[O-])cc1` (stereo unspecified), the Potency is 11.2 µM (active). Take `CCCCN(C)CCNC(=O)CSCc1ccc(C)cc1`: the Potency was 50.1 µM (active). Consider `Cc1ccccc1CCNC(=O)C1CCN(c2nc3ccccc3nc2C(F)(F)F)CC1`, for which the “activity change, negative = inhibition” value is -0.372% (inactive). `O=C(Cc1ccc(S(=O)(=O)N2CCCC2)s1)NC1CCCCCC1`: the Potency was 50.1 µM (active). Regarding `COc1cccc(/C=C2/SC(=S)N(CC(=O)NC3C=CS(=O)(=O)C3)C2=O)c1` (stereo unspecified), the “activity change, negative = inhibition” value was -22.7% (inactive).

Consider `COc1ccnc(Oc2ccccc2)c1-c1ncn[nH]1`, for which the “activity change, negative = inhibition” value was 1.04% (inactive).

Take `COc1ccc(/C=C2/C(=O)N(c3ccccc3)N=C2C)c(OC)c1`: the Potency was 11.2 µM (active). As for `COc1ccc(CNc2nc(-c3ccccc3)nn2C(=O)c2ccccc2OC)cc1`, the “activity change, negative = inhibition” value is -2.25% (inactive). Take `COc1ccc(-c2nc(SCC(=O)N3CCCC3)n[nH]2)cc1`: the “activity change, negative = inhibition” value is 4.84% (inactive).

For the molecule `C=CCO/N=C/C1=C(O)C(C(=O)OC)C(C)(C)CC1=O` (stereo unspecified), the Potency was 39.8 µM (active). Take `Cc1cccc(NC(=S)NCCc2ccc(Cl)cc2)c1C`: the “activity change, negative = inhibition” value was -6.6% (inactive).

As for `CCc1ccc(CN(Cc2ccco2)C(=O)COc2ccc(Cl)c(C)c2)cc1`, the “activity change, negative = inhibition” value was 40.4% (inactive). `Cc1cccc(C(=O)OCC(=O)Nc2ccc(F)cc2)c1`: the “activity change, negative = inhibition” value was 2.82% (inactive). As to `CCc1cc2c(cc(C(=O)OC)n2Cc2nc(-c3ccc(C)cc3)oc2C)s1`, the “activity change, negative = inhibition” value is -11.1% (inactive).

Consider `CC(C)C(c1nnnn1C(C)(C)C)N1CCN(Cc2cccnc2)CC1` (stereo unspecified), for which the Potency was 56.2 µM (active). Regarding `CSc1nc2ccc(S(=O)(=O)N3CCc4ccccc43)cc2s1`, the “activity change, negative = inhibition” value was 8.85% (inactive). With `Cn1c2ccccc2c(=O)c2c(=O)n(Cc3ccco3)c(COc3ccccc3)nc21`, the Potency is 56.2 µM (active). For the molecule `CCOc1ccccc1C(=O)NC1(C(F)(F)F)NC(=O)N(CCc2ccc(OC)c(OC)c2)C1=O` (stereo unspecified), the “activity change, negative = inhibition” value is -25.7% (inactive). For the molecule `CC1CC(=O)Nc2ccccc2N1S(=O)(=O)c1cccs1` (stereo unspecified), the “activity change, negative = inhibition” value was 2.06% (inactive). As for `COc1ccc(OC)c(-c2nc(C(N)=O)c3c(n2)n(-c2ccc4c(c2)OCO4)c(=O)n3C)c1`, the “activity change, negative = inhibition” value was -5.87% (inactive).

For `CCOc1ccc(/C=C2\SC(=S)N(NC(=O)c3ccncc3)C2=O)cc1OC`, the “activity change, negative = inhibition” value was -34.1% (inactive).

`COc1cc2c(cc1O)[C@H](Cc1ccc(Oc3cc(C[C@@H]4NCCc5cc(OC)c(O)cc54)ccc3O)cc1)NCC2`: the Potency is 39.8 µM (active). Regarding `Cc1cc(OCC(=O)NC2CCN(C)CC2)ccc1[N+](=O)[O-]`, the “activity change, negative = inhibition” value was -3.49% (inactive). Consider `COC(=O)c1ccccc1NC(=O)Cn1c(=O)cc(C)c2c(C)nn(-c3cccc(Cl)c3C)c21`, for which the “activity change, negative = inhibition” value was -12.2% (inactive). For `O=C1N/C(=C/c2cccs2)C(=O)N1Cc1ccc(F)cc1`, the “activity change, negative = inhibition” value is -14.6% (inactive). On to `CCOC(=O)c1cc(-c2ccccc2)n(CCC(=O)Nc2ccccc2CC)c1C`, for which the “activity change, negative = inhibition” value is -1.42% (inactive). For `Cc1ccc(NC(=O)NC(C)c2c(-n3cccc3)sc(C)c2C)c(C)c1` (stereo unspecified), the “activity change, negative = inhibition” value is 2.45% (inactive). In the case of `COc1ccccc1C(=O)Nc1c(C(=O)Nc2ccc(C)cc2)oc2ccccc12`, the “activity change, negative = inhibition” value is -20.1% (inactive).

Regarding `CCC(=O)Nc1cccc(-c2nc3cc(C)ccc3o2)c1`, the “activity change, negative = inhibition” value is 5.01% (inactive). The same measure, in the same setting: for `CCOC(=O)C(Cc1ccc(N)cc1)N1C(=O)c2ccccc2C1=O` (stereo unspecified) the value was -37.5% (inactive). For `CC(=O)N(C)c1ccc(NC(=O)C(F)(F)F)cc1`, the “activity change, negative = inhibition” value was 0.95% (inactive). As for `COc1ccc(/C=C2\SC(=O)N(CCC(=O)NC3CCS(=O)(=O)C3)C2=O)cc1` (stereo unspecified), the “activity change, negative = inhibition” value was -17.6% (inactive). Take `CCOc1ccc(C2C(C#N)=C(N)N(N(C)C)C3=C2C(=O)CCC3)cc1` (stereo unspecified): the “activity change, negative = inhibition” value is -12.8% (inactive). Take `CCc1ccc(N(CC)C(=O)CCn2cnc3onc(-c4ccc(F)cc4)c3c2=O)cc1`: the “activity change, negative = inhibition” value was -5.56% [at 57.1 µM] (inactive). For the molecule `CN(C)CCCn1c(-c2ccc(Cl)cc2)csc1=Nc1ccccc1`, the Potency was 12.6 µM (active). In the case of `O=C(c1ccc(S(=O)(=O)N2CCOCC2)cc1)N1CCN(c2ccccc2)CC1`, the “activity change, negative = inhibition” value is -2.71% (inactive).
